Compounds with a hit are over-represented: about 1% of the library has one in this group of screens.
hiPSC survival: increases survival of single human iPS cells. hiPSC single-cell survival, ATPlite luminescence; 100% = ROCK inhibitor wells, 0% = DMSO. survival enhancement, % at 20 µM. 360,000 tested, 0.044% active; in the data active = survival enhancement above about 18%;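 also: cells exposed to compounds for 16 hours before the ATP read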
V-ATPase pH: alters yeast V-ATPase proton transport; S. cerevisiae, pHLuorin cytosolic pH fluorescence; response, % at 10 µM; 350,000 tested, 0.37% active; AID 504577; in the data active = response mostly above about 7.3%, no sharp cut-off; inactive = mostly below about 5.4%; also: actives read high
CTSL1 counter: counter-screen for PFM18AAP inhibitors: inhibitors of F. hepatica cathepsin L1. inhibition, % at 5.96 µM. recombinant F. hepatica cathepsin L1, Z-Leu-Arg-MCA fluorescence. 300,000 tested, 0.49% active. AID 1906;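 active = inhibition above the mean of all tested compounds plus 3 SD, set per screening campaign, cut at about 17% in these data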;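 also: 0% = plate median of test compound wells and 100% = 1 µM Z-Phe-Ala-diazomethylketone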
Yeast superoxide: yeast age-related superoxide inhibition as caloric restriction mimetic. S. cerevisiae aged cells, superoxide DHE fluorescence; hits give low values. superoxide response (% of plate mean), % at 10 µM. 330,000 tested, 0.18% active. AID 2690;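 active = superoxide response under a set limit, about three screen SD below normal, cut at about 65% in these data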;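 also: yeast aged for seven days with compound at 30 °C before DHE staining; 100% = average MFI of all compound-treated wells on the plate with controls excluded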
VATPase regulator: modulates yeast V-ATPase proton transport; shares compounds with V-ATPase pH; S. cerevisiae pHLuorin cytosolic pH; response, % at 10 µM; 980 tested, 2% active; in the data active = response above about 24%;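 also: plate controls were vehicle wells for no effect and positive control wells for full effect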
The depositor's hits bear a star; . = no result given.

SMILES | hiPSC survival | V-ATPase pH | CTSL1 counter | Yeast superoxide | VATPase regulator
COCCNCCOc1ccc(C(C)(C)c2ccccc2)cc1 | 0 | 12* | -7 | 90 | -2
Cc1ccc(-n2c(O)c(/C=C/C=Nc3ccccc3)c(=O)[nH]c2=O)cc1 | -2 | 85* | 9 | 79 | -16
C[C@]12CCC(=O)C=C1CC[C@@H]1C2CC[C@]2(C)C(=O)CCC12 (some centres not stated) | 1 | 1 | 8 | 96 | .
CC(C)S(=O)(=O)N1Cc2ccccc2-n2nncc2C1 | 0 | 0 | . | . | .
COc1ccc(C(C)=O)cc1CC(C(=O)c1ccccc1)N(C)C (configuration not stated) | 3 | 0 | 1 | 81 | .

Compound activity (PubChem BioAssay)
